Experimental data as given in PubChem BioAssay.
Results with a measured potency or affinity are listed apart. Calls of active or inactive are those of the source. Unless noted, how the calls were made is not given here.

Target: Calcium-dependent protein kinase 1 (Plasmodium falciparum (isolate 3D7)) (UniProt P62344)
Assay: PfCDPK1 kinase inhibitors, biochemical, TCAMS library (AID 1159585; cut-off not given, nearly all actives have IC50 up to about 0.98 µM;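 further: inhibitors leave more ATP so luminescence rises with inhibition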)
Conditions: recombinant PfCDPK1, Kinase-Glo ATP depletion luminescence

Sequence of Calcium-dependent protein kinase 1 (Plasmodium falciparum (isolate 3D7)) (P62344 whole entry, looked up): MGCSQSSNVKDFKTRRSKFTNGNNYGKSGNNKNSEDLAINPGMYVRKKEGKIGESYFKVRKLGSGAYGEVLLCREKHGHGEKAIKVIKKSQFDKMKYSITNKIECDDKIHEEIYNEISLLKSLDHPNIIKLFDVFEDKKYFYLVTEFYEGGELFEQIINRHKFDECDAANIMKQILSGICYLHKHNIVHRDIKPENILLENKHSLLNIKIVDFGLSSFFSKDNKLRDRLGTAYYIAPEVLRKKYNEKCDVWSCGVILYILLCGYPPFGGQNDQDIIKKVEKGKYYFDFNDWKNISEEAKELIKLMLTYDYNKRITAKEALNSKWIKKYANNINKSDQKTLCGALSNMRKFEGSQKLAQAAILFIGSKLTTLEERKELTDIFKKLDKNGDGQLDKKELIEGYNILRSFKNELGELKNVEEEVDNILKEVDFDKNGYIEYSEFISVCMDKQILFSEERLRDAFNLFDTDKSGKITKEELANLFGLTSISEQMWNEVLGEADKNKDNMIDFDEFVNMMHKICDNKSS

Compound | outcome
CC(C)(C)C(=O)N1CCN(c2ccc([N+](=O)[O-])c(NC3CC3)c2)CC1 | inactive
CCc1c[nH]c2c(N3CCCC3=O)cc(C(=O)N[C@@H](Cc3ccccc3)[C@H](O)CNC(C)(C)c3cccc(OC)c3)cc12 | inactive
Cc1ccc2[nH]c(-c3ccc(/C=C/C(=O)NC4CCN(Cc5ccccc5)CC4)cc3)nc2c1C | inactive
Cc1ccc(C(=O)c2oc3ccc4c(C)cc(=O)oc4c3c2C)cc1 | inactive
COc1ccc2nccc(C(=O)NC3CCC(CCN4CCc5cc(C#N)ccc5C4)CC3)c2c1 (stereo not given) | inactive
CCC(CO)NCC(O)Cn1c2ccc(Br)cc2c2cc(Br)ccc21 (stereo not given) | inactive
COCn1ncc2cc(-c3cccc(NC(=O)c4csc(NC(C)=O)n4)c3)ccc21 | inactive
Cc1ccc(CNC(=O)[C@H](CCCN)Nc2nc(Nc3ccccc3)ncc2C)cc1 | inactive
Cc1ccc(C(=O)Cn2nc(-c3ccc(C)c(S(=O)(=O)N4CCCC4)c3)ccc2=O)cc1 | inactive
Cc1cc2nc(-c3ccc(/C=C/C(=O)NCc4ccc(Cl)c(Cl)c4)cc3)[nH]c2cc1C | inactive
CC(C)C[C@@H](CNC[C@H](CC(C)C)NC(=O)OC(C)(C)C)NC(=O)OC(C)(C)C | inactive
CCc1nc2ccc(C(=O)OC)nc2n1Cc1ccc2oc(-c3ccccc3N)c(Br)c2c1 | inactive
Oc1ccc(C2CNCCc3c2cc(O)c(OCc2ccccc2)c3Cl)cc1 (stereo not given) | inactive
COc1ccccc1C(=O)Nc1cccc(N2CCC(NCc3ccc(-n4cccn4)cc3)CC2)c1 | inactive
Fc1ccc(-c2cncc(Nc3ccncc3)n2)cc1 | inactive
NC(=O)c1cccc(C(=O)Nc2cccc(-c3csc(-c4nc5ccccc5[nH]4)c3)c2)c1 | inactive
O=C(/C=C/c1ccc(C(F)(F)F)cc1)NCCCCCN1CCC(c2c[nH]c3ccccc23)CC1 | inactive
CCCOc1cc(OCCC)cc(-c2cc(=O)c3ccccc3[nH]2)c1 | inactive
Cc1c(CCC#N)c(NCc2ccccc2)n2c(nc3ccccc32)c1C#N | inactive
CS(=O)(=O)c1ccccc1CNC(=O)c1cccc(-c2ccc(-c3nc4ccc(C(F)(F)F)cc4[nH]3)cc2)c1 | inactive

Compound | outcome
CCN(CCCN1CCCCC1)c1cc(C)nc(Nc2ccc(C(C)C)cc2)n1 | inactive
CC(C)(C)OC(=O)N[C@@H](Cc1ccccc1)C(=O)Nc1cccc(-c2cccc(NC(=O)[C@H](Cc3ccccc3)NC(=O)OC(C)(C)C)c2)c1 | inactive
OC(CNCc1ccccc1OCc1ccccc1)c1cccc(Br)c1 (stereo not given) | inactive
N#Cc1cc([N+](=O)[O-])ccc1-n1nc(C(N)=O)n(Cc2cccc(F)c2)c1=S | inactive
CCC1CN2CCc3c([nH]c4ccccc34)C2CC1CC1=NCCc2c1[nH]c1ccccc21 (stereo not given) | inactive
CC1(C)N=C(N)N=C(N)N1OCCCOc1ccccc1N | inactive
O=C(/C=C/c1ccc(Cl)cc1)NCCCCCN1CCCC(C(=O)Nc2cccc(Cl)c2)C1 (stereo not given) | inactive
COc1ccc(CN2CCC(Oc3cccc(NC(=O)c4ccc(C(F)(F)F)cc4)c3)CC2)cc1 | inactive
O=C(Nc1ccc(-c2cccc(-c3nc4ccc(C(F)(F)F)cc4[nH]3)c2)cc1)c1ccncc1 | inactive
O=C1CSc2ccc(CNC3CCN(CCc4c(Cl)cnc5ccc(Cl)cc45)CC3)nc2N1 | inactive
Cc1ccc(NC(=O)c2nc(N3CCN(c4ccncc4)CC3)ccc2Cl)cc1F | inactive
O=C(/C=C/c1ccc(Cl)c(Cl)c1)NCCCCCN1CCCN(C(=O)Nc2cc(Cl)nc(Cl)c2)CC1 | inactive
CCc1cn2c3c(cc(C(=O)N[C@@H](Cc4ccccc4)[C@H](O)CN[C@@H](C)CC)cc13)N(C)S(=O)(=O)CC2 | inactive
Cc1cc(NN=Cc2ccccn2)c2cc(F)ccc2n1 | inactive
CC(=O)Nc1nc(C(=O)Nc2ccc(-c3cccc(-c4nc5ccc(F)cc5[nH]4)c3)cc2)cs1 | inactive
CCOc1ccc(C(=O)N2CCOC(CCN3CCC(c4ccccc4)CC3)(c3ccc(Cl)c(Cl)c3)C2)cc1 (stereo not given) | inactive
CN(C(=O)c1ccc(Br)cc1)c1ccccc1[N+](=O)[O-] | inactive
CCCn1c(Sc2ccc(C#N)c([N+](=O)[O-])c2)nnc1-c1ccc(Cl)cc1 | inactive
FC(F)(F)c1cccc(Nc2nc3nonc3nc2NC2C3CC4CC(C3)CC2C4)c1 (stereo not given) | inactive
O=C(Cc1cnc[nH]1)Nc1cccc(-c2ccc(-c3nc4ccc(C(F)(F)F)cc4[nH]3)cc2)c1 | inactive

Target: Plasmodium falciparum protein kinase 6 (PK6, PF3D7_1337100) (UniProt Q8IDW1)
Assay: PfPK6 kinase inhibitors, biochemical, TCAMS library (AID 1159586)
Conditions: recombinant PfPK6, Kinase-Glo ATP depletion luminescence

Sequence of Plasmodium falciparum protein kinase 6 (PK6, PF3D7_1337100) (Q8IDW1 1-305): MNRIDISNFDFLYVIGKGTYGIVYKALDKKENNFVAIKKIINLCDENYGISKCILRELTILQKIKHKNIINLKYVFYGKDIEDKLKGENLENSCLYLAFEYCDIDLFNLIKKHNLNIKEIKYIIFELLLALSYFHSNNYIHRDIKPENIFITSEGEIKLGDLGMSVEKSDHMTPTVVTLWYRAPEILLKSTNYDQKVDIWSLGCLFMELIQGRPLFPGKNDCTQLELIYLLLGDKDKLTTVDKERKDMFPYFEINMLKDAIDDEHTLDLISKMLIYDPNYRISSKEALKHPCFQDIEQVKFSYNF

Compound | outcome
CC(C)(C)C(=O)N1CCN(c2ccc([N+](=O)[O-])c(NC3CC3)c2)CC1 | inactive
CCc1c[nH]c2c(N3CCCC3=O)cc(C(=O)N[C@@H](Cc3ccccc3)[C@H](O)CNC(C)(C)c3cccc(OC)c3)cc12 | inactive
Cc1ccc2[nH]c(-c3ccc(/C=C/C(=O)NC4CCN(Cc5ccccc5)CC4)cc3)nc2c1C | inactive
Cc1ccc(C(=O)c2oc3ccc4c(C)cc(=O)oc4c3c2C)cc1 | inactive
COc1ccc2nccc(C(=O)NC3CCC(CCN4CCc5cc(C#N)ccc5C4)CC3)c2c1 (stereo not given) | inactive
CCC(CO)NCC(O)Cn1c2ccc(Br)cc2c2cc(Br)ccc21 (stereo not given) | inactive
COCn1ncc2cc(-c3cccc(NC(=O)c4csc(NC(C)=O)n4)c3)ccc21 | inactive
Cc1ccc(CNC(=O)[C@H](CCCN)Nc2nc(Nc3ccccc3)ncc2C)cc1 | inactive
Cc1ccc(C(=O)Cn2nc(-c3ccc(C)c(S(=O)(=O)N4CCCC4)c3)ccc2=O)cc1 | inactive
Cc1cc2nc(-c3ccc(/C=C/C(=O)NCc4ccc(Cl)c(Cl)c4)cc3)[nH]c2cc1C | inactive
CC(C)C[C@@H](CNC[C@H](CC(C)C)NC(=O)OC(C)(C)C)NC(=O)OC(C)(C)C | inactive
CCc1nc2ccc(C(=O)OC)nc2n1Cc1ccc2oc(-c3ccccc3N)c(Br)c2c1 | inactive
Oc1ccc(C2CNCCc3c2cc(O)c(OCc2ccccc2)c3Cl)cc1 (stereo not given) | inactive
COc1ccccc1C(=O)Nc1cccc(N2CCC(NCc3ccc(-n4cccn4)cc3)CC2)c1 | inactive
Fc1ccc(-c2cncc(Nc3ccncc3)n2)cc1 | inactive
NC(=O)c1cccc(C(=O)Nc2cccc(-c3csc(-c4nc5ccccc5[nH]4)c3)c2)c1 | inactive
O=C(/C=C/c1ccc(C(F)(F)F)cc1)NCCCCCN1CCC(c2c[nH]c3ccccc23)CC1 | inactive
CCCOc1cc(OCCC)cc(-c2cc(=O)c3ccccc3[nH]2)c1 | inactive
Cc1c(CCC#N)c(NCc2ccccc2)n2c(nc3ccccc32)c1C#N | inactive
CS(=O)(=O)c1ccccc1CNC(=O)c1cccc(-c2ccc(-c3nc4ccc(C(F)(F)F)cc4[nH]3)cc2)c1 | inactive

Compound | outcome
CCN(CCCN1CCCCC1)c1cc(C)nc(Nc2ccc(C(C)C)cc2)n1 | inactive
CC(C)(C)OC(=O)N[C@@H](Cc1ccccc1)C(=O)Nc1cccc(-c2cccc(NC(=O)[C@H](Cc3ccccc3)NC(=O)OC(C)(C)C)c2)c1 | inactive
OC(CNCc1ccccc1OCc1ccccc1)c1cccc(Br)c1 (stereo not given) | inactive
N#Cc1cc([N+](=O)[O-])ccc1-n1nc(C(N)=O)n(Cc2cccc(F)c2)c1=S | inactive
CCC1CN2CCc3c([nH]c4ccccc34)C2CC1CC1=NCCc2c1[nH]c1ccccc21 (stereo not given) | inactive
CC1(C)N=C(N)N=C(N)N1OCCCOc1ccccc1N | inactive
O=C(/C=C/c1ccc(Cl)cc1)NCCCCCN1CCCC(C(=O)Nc2cccc(Cl)c2)C1 (stereo not given) | inactive
COc1ccc(CN2CCC(Oc3cccc(NC(=O)c4ccc(C(F)(F)F)cc4)c3)CC2)cc1 | inactive
O=C(Nc1ccc(-c2cccc(-c3nc4ccc(C(F)(F)F)cc4[nH]3)c2)cc1)c1ccncc1 | inactive
O=C1CSc2ccc(CNC3CCN(CCc4c(Cl)cnc5ccc(Cl)cc45)CC3)nc2N1 | inactive
Cc1ccc(NC(=O)c2nc(N3CCN(c4ccncc4)CC3)ccc2Cl)cc1F | inactive
O=C(/C=C/c1ccc(Cl)c(Cl)c1)NCCCCCN1CCCN(C(=O)Nc2cc(Cl)nc(Cl)c2)CC1 | inactive
CCc1cn2c3c(cc(C(=O)N[C@@H](Cc4ccccc4)[C@H](O)CN[C@@H](C)CC)cc13)N(C)S(=O)(=O)CC2 | inactive
Cc1cc(NN=Cc2ccccn2)c2cc(F)ccc2n1 | inactive
CC(=O)Nc1nc(C(=O)Nc2ccc(-c3cccc(-c4nc5ccc(F)cc5[nH]4)c3)cc2)cs1 | inactive
CCOc1ccc(C(=O)N2CCOC(CCN3CCC(c4ccccc4)CC3)(c3ccc(Cl)c(Cl)c3)C2)cc1 (stereo not given) | inactive
CN(C(=O)c1ccc(Br)cc1)c1ccccc1[N+](=O)[O-] | inactive
CCCn1c(Sc2ccc(C#N)c([N+](=O)[O-])c2)nnc1-c1ccc(Cl)cc1 | inactive
FC(F)(F)c1cccc(Nc2nc3nonc3nc2NC2C3CC4CC(C3)CC2C4)c1 (stereo not given) | inactive
O=C(Cc1cnc[nH]1)Nc1cccc(-c2ccc(-c3nc4ccc(C(F)(F)F)cc4[nH]3)cc2)c1 | inactive
